In the library only some 6.7% were active in any assay of this set; here they are far more common.
T cruzi growth-1: T. cruzi proliferation inhibition | T. cruzi beta-gal in NIH3T3, GalScreen luminescence, 90 h | inhibition, % at 8.34 µM | 77,000 compounds, 5.9% hits | AID 624255;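 active means mean inhibition above about 93%, with at least 55% of replicates each passing it, limit read from the data, passing the limit was not always enough; inconclusive means only one of those two conditions holds; inactive means neither condition holds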
Pf Dd2 growth: P. falciparum Dd2 growth inhibition; SYBR Green, 72 h; stronger effect = lower value; activity change, % at 10 µM; 94,000 compounds, 2.3% hits; in the data active means activity change below about -80%; inconclusive means no clear call, values can overlap the other calls
C diff HTS: C. difficile growth inhibition | Clostridium difficile clinical isolate growth, OD600, 24 h; stronger effect = lower value | growth activity, negative = inhibition, % at 16 µg/mL (by protocol) | 86,000 compounds, 0.25% hits;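 active means mean growth activity at or below -80% and every replicate also at or below -80%; inconclusive means mean at or below -80% but some replicate above -80%; inactive means mean growth activity above -80%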
T cruzi growth-2: Trypanosoma cruzi proliferation inhibition | inhibition, % at 8.35 µM | 5,600 compounds, 72% hits | AID 651739 | shares compounds with T cruzi growth-1 | T. cruzi beta-gal in NIH3T3, GalScreen luminescence, 90 h;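 active means mean replicate inhibition above about 95% and at least 55% of replicates individually reaching it, limit read from the data; inconclusive means only one of the two criteria is met; inactive means neither criterion is met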
T cruzi growth-3: blocks T. cruzi growth in NIH3T3 host cells; shares compounds with T cruzi growth-1; T. cruzi beta-gal in NIH3T3, GalScreen luminescence, 90 h; inhibition, % at 2.09 µM; 5,600 compounds, 21% hits; AID 651740;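 active means mean inhibition above about 95%, with at least 55% of replicates also reaching it, limit read from the data; inconclusive means meets just one of the two conditions; inactive means meets neither condition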
NIH3T3 tox: cytotoxicity in mouse NIH/3T3 fibroblasts; shares compounds with T cruzi growth-1; NIH/3T3 viability, CellTiter-Glo ATP luminescence, 90 h; cytotoxicity (signal decrease), % at 8.35 µM; 5,600 compounds, 14% hits; AID 651742;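 active means mean signal decrease across replicates above about 35% based on untreated-well scatter, with enough replicates individually passing, limit read from the data; inconclusive means no rule stated though some were filed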
3T3 cytotox 2: cytotoxicity in mouse NIH/3T3 fibroblasts; shares compounds with T cruzi growth-1; NIH/3T3 viability, CellTiter-Glo ATP luminescence, 90 h; inhibition, % at 24.9 µM; 5,600 compounds, 56% hits; AID 651744;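 active means mean loss of cell viability signal at or above a set limit, and enough replicates individually reaching it; inconclusive means meets only the mean limit or only the replicate share; inactive means meets neither condition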
Of the large screens only hits and unclear results are named; the others gave an inactive call (follow-up assays come after a bar, where shown).

C[C@@H]1CN([C@@H](C)CO)S(=O)(=O)c2ccc(C#Cc3ccc(F)cc3)cc2O[C@@H]1CN(C)C(=O)NC1CCCC1	T cruzi growth-1 115.4 | T cruzi growth-2 101.1 | T cruzi growth-3 inactive | NIH3T3 tox inactive | 3T3 cytotox 2 74.0
C[C@@H](NC(=O)C[C@@H]1C=C[C@H](NC(=O)CN2CCOCC2)[C@H](CO)O1)c1ccccc1	none (no result: C diff HTS)
CCCNC(=O)N1CC2(CN(C(=O)CN(C)C)C2)c2c(n(C)c3cc(OC)ccc23)[C@H]1CO	none (no result: T cruzi growth-1)
C[C@H](CO)N1C[C@H](C)[C@H](CN(C)Cc2cncnc2)Oc2cc(C#CC3CCCC3)ccc2S1(=O)=O	none (no result: T cruzi growth-1)
CCC(=O)N1CC2(CN(Cc3ccc(Cl)cc3)C2)c2c(n(C)c3cc(OC)ccc23)[C@@H]1CO	none (no result: T cruzi growth-1)
Cc1noc(C)c1NC(=O)N(C)C[C@@H]1Oc2ccc(NS(=O)(=O)c3cn(C)cn3)cc2CC(=O)N([C@@H](C)CO)C[C@H]1C	none
CCCNC(=O)Nc1ccc2c(c1)C(=O)N(C)[C@H]1CC[C@H](CC(=O)OC)O[C@@H]1CO2	none (no result: T cruzi growth-1)
C[C@@H]1CN([C@H](C)CO)S(=O)(=O)c2ccc(-c3ccncc3)cc2O[C@H]1CN(C)C(=O)Nc1ccc(C(F)(F)F)cc1	T cruzi growth-1 inconclusive | T cruzi growth-2 106 | T cruzi growth-3 inactive | NIH3T3 tox 38 | 3T3 cytotox 2 73
Cc1ccccc1S(=O)(=O)N[C@H]1CC[C@@H](CCn2cc(-c3ccccc3)nn2)O[C@H]1CO	none
COC(=O)C[C@H]1CC[C@H]2[C@H](COc3ccc(NC(=O)c4cccc(OC)c4)cc3C(=O)N2C)O1	none
Cc1cccc(S(=O)(=O)N2C[C@H](O)COC[C@@H]3O[C@@H](CC(=O)Nc4ccc(-c5ccccc5)cc4)CC[C@H]32)c1	T cruzi growth-1 111 | T cruzi growth-2 97 | T cruzi growth-3 inconclusive | NIH3T3 tox 60 | 3T3 cytotox 2 78
CO[C@H]1CN(C)C(=O)c2cc(NC(=O)C3CCC3)ccc2OC[C@@H](C)N(Cc2cccnc2)C[C@@H]1C	T cruzi growth-1 103 (no result: C diff HTS) | T cruzi growth-2 inactive | T cruzi growth-3 inactive | NIH3T3 tox inactive | 3T3 cytotox 2 inactive
O=C(C[C@@H]1CC[C@@H]2[C@H](COC[C@@H](O)CN2C(=O)Cc2ccccc2)O1)NC1CCC1	none (no result: C diff HTS)
CN(C)CC#Cc1ccc([C@@H]2[C@H]3CN(CC4CC4)CCCCN3[C@H]2CO)cc1	none
C[C@@H]1CCCCO[C@H](CN(C)Cc2ccc(C(F)(F)F)cc2)[C@H](C)CN([C@H](C)CO)C(=O)c2cc(NS(=O)(=O)c3ccc(Cl)cc3)ccc2O1	none
C[C@H]1CCCCO[C@H](CN(C)S(=O)(=O)c2ccccc2)[C@@H](C)CN([C@@H](C)CO)C(=O)c2cc(NC(=O)Nc3ccccc3)ccc2O1	none (no result: C diff HTS)
CC(C)C#Cc1ccc2c(c1)O[C@H](CN(C)C(=O)C1CCC1)[C@@H](C)CN([C@@H](C)CO)S2(=O)=O	T cruzi growth-1 103 (no result: C diff HTS) | T cruzi growth-2 111 | T cruzi growth-3 inactive | NIH3T3 tox inactive | 3T3 cytotox 2 51
N#C[C@@H]1[C@@H](c2ccc(-c3cccc(F)c3)cc2)[C@@H](CO)N1S(=O)(=O)c1cccc(F)c1	T cruzi growth-1 99 | T cruzi growth-2 99 | T cruzi growth-3 inactive | NIH3T3 tox 39 | 3T3 cytotox 2 66
C[C@H](CO)N1C[C@H](C)[C@H](CN(C)C(=O)Nc2ccc(C(F)(F)F)cc2)OCCCC[C@H](C)Oc2ccc(NC(=O)Nc3ccc4c(c3)OCO4)cc2C1=O	T cruzi growth-1 111.1 | T cruzi growth-2 99.9 | T cruzi growth-3 108.7 | NIH3T3 tox inactive | 3T3 cytotox 2 inactive
C[C@@H]1CN([C@H](C)CO)S(=O)(=O)c2ccc(C#C[C@@H](C)O)cc2O[C@H]1CN(C)Cc1ccccc1	none
C[C@H](CO)N1C[C@H](C)[C@@H](CN(C)S(=O)(=O)c2ccc(F)cc2)OCCCC[C@H](C)Oc2ccc(NS(=O)(=O)c3ccc(F)cc3)cc2C1=O	T cruzi growth-1 98.0 | T cruzi growth-2 95.8 | T cruzi growth-3 inactive | NIH3T3 tox 66.2 | 3T3 cytotox 2 58.9
C[C@@H]1CCCCO[C@@H](CN(C)Cc2ccncc2)[C@H](C)CN([C@H](C)CO)C(=O)c2cc(NS(=O)(=O)c3cccs3)ccc2O1	none
C[C@@H]1CN([C@H](C)CO)S(=O)(=O)c2ccc(/C=C/c3ccccc3)cc2O[C@@H]1CN(C)C(=O)Nc1cc(F)ccc1F	none (no result: T cruzi growth-1)
C[C@@H]1CN([C@H](C)CO)C(=O)c2cc(NC(=O)Cc3cn(C)c4ccccc34)ccc2O[C@@H]1CN(C)C(=O)Nc1ccc2c(c1)OCO2	none
C[C@@H]1CCCCO[C@@H](CN(C)C(=O)Nc2ccc(C(F)(F)F)cc2)[C@H](C)CN([C@@H](C)CO)C(=O)c2cc(NC(=O)CCC(F)(F)F)ccc2O1	T cruzi growth-1 101 | T cruzi growth-2 106 | T cruzi growth-3 inactive | NIH3T3 tox inactive | 3T3 cytotox 2 inactive
CN1c2ccc(-c3ccccc3F)cc2[C@H]2[C@H](CCN2S(=O)(=O)c2ccc(F)cc2)[C@@H]1CO	T cruzi growth-1 113.3 | T cruzi growth-2 98.8 | T cruzi growth-3 98.3 | NIH3T3 tox inactive | 3T3 cytotox 2 79.8
COCCNC[C@H]1[C@@H](c2ccccc2)[C@@H](CO)N1c1nc(C)c(C)s1	T cruzi growth-1 103 | T cruzi growth-2 inactive | T cruzi growth-3 inactive | NIH3T3 tox inactive | 3T3 cytotox 2 inactive
COC(=O)[C@H](Cc1ccccc1)N1CC2=C[C@@H](C3CC3)n3c(=O)n(C)c(=O)n3[C@H]2[C@@H]1[C@@H](O)Cc1ccccc1	none (no result: T cruzi growth-1, Pf Dd2 growth)
COc1ccc2c3c(n(C)c2c1)[C@H](CO)N(C(=O)C1CC1)CC31CCN(C(=O)CN(C)C)CC1	none (no result: T cruzi growth-1)
COc1ccccc1S(=O)(=O)N(C)C[C@@H]1OCc2ccccc2-c2c(n(C)c3ccccc23)C(=O)N([C@H](C)CO)C[C@H]1C	none
C[C@H](CO)N1C[C@H](C)[C@H](CN(C)C(=O)c2ccccc2)Oc2cc(C3=CCCCC3)ccc2S1(=O)=O	T cruzi growth-1 102.8 | T cruzi growth-2 101.4 | T cruzi growth-3 inactive | NIH3T3 tox inactive | 3T3 cytotox 2 64.1
C/C=C/c1ccc2c(c1)O[C@@H](CN(C)C(=O)C1CCOCC1)[C@H](C)CN([C@@H](C)CO)S2(=O)=O	none
C[C@H](CO)N1C[C@H](C)[C@H](CN(C)S(=O)(=O)c2ccc(Cl)cc2)Oc2ccc(N(C)C)cc2C1=O	none (no result: T cruzi growth-1)
C[C@H]1CN([C@@H](C)CO)S(=O)(=O)c2ccc(C#Cc3ccccn3)cc2O[C@@H]1CN(C)Cc1ccc(F)cc1	T cruzi growth-1 129.7 | T cruzi growth-2 96.3 | T cruzi growth-3 inactive | NIH3T3 tox 41.8 | 3T3 cytotox 2 84.8
C[C@@H]1CN([C@@H](C)CO)S(=O)(=O)c2ccc(-c3cccc(F)c3)cc2O[C@@H]1CN(C)C(=O)c1cccc(F)c1	none
Cc1noc(C)c1NC(=O)Nc1ccc2c(c1)C(=O)N([C@@H](C)CO)C[C@H](C)[C@@H](CN(C)Cc1ccc3c(c1)OCO3)O2	none
C[C@@H]1CCCCO[C@@H](CN(C)Cc2ccc3c(c2)OCO3)[C@H](C)CN([C@@H](C)CO)C(=O)c2cc(NC(=O)Nc3ccc(F)cc3)ccc2O1	T cruzi growth-1 110 | T cruzi growth-2 98 | T cruzi growth-3 inactive | NIH3T3 tox inactive | 3T3 cytotox 2 92
